{"source": "the supplement of paper PMC4894684", "note": "Where a name gives a salt, the structure may show the parent alone. ± gives the standard deviation of the averaged measurements."}
{"system": "Toxoplasma gondii RH (in HFF)", "test": "parasite growth relative to the screen mean (all compounds = 100%); higher = less inhibition of parasite growth", "conditions": "5 µM; 72 h; oxygen 21 %", "procedure,_shortened": "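Values give growth relative to the screen mean. The screen mean (all compounds) is set at 100%, and two screens were averaged. Compounds at 5 µM final were placed on confluent human foreskin fibroblasts, which were infected within 2 h with RH β-Gal–GFP Toxoplasma (MOI 1:5) and kept 72 h at 21% O2 before a CPRG β-Gal readout against in-plate standard curves.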", "units": {"parasite growth": "%"}}
{"smiles": "O=C(OCCN1CCOCC1)C1(c2ccccc2)CCCCC1", "note": "[PRE-084 hydrochloride]", "parasite growth": "99.6 ± 19"}
{"smiles": "NC[C@@H]1O[C@H](C23CC4CC(CC(C4)C2)C3)Cc2c1ccc(O)c2O", "parasite growth": "89.5 ± 18"}
{"smiles": "CN(C)c1nc(N)c(C(=O)Nc2cccnc2)nc1Cl", "note": "[ACDPP hydrochloride]", "parasite growth": "88.7 ± 3"}
{"smiles": "CSc1cc2c(cc1C(F)(F)F)N(C(=O)Nc1cccnc1)CC2", "parasite growth": "122 ± 30"}
{"smiles": "CN(CC[C@@H](Oc1ccc(-c2ccccc2)cc1)c1ccc(F)cc1)CC(=O)O", "note": "[ALX 5407 hydrochloride]", "parasite growth": "136 ± 5.8"}
{"smiles": "Cn1ccc2cc(NC(=O)Nc3cccnc3)ccc21", "parasite growth": "129 ± 6.5"}
{"smiles": "CN(CCOc1ccc(-c2ccc3c(c2)OCO3)cc1C(C)(C)C)CC(=O)O", "parasite growth": "110 ± 38"}
{"smiles": "CN1C(C(=O)Nc2ccccn2)=C(O)c2ccccc2S1(=O)=O", "note": "[Piroxicam]", "parasite growth": "153 ± 34"}
{"smiles": "CCOC(=O)c1c(C)[nH]c2ccc3c(c12)CN1CCc2cc(OC)ccc2C1O3", "note": "(stereo not drawn)", "parasite growth": "16.8 ± 6.5"}
{"smiles": "Clc1ccc2nsnc2c1NC1=NCCN1", "note": "[Tizanidine hydrochloride]", "parasite growth": "113 ± 2.4"}
{"smiles": "CN(C)CCCSc1ccccc1NC(=O)/C=C/c1ccccc1", "note": "[Cinanserin hydrochloride]", "parasite growth": "120 ± 9.6"}
{"smiles": "NC(=O)c1ccc2[nH]ccc2c1", "parasite growth": "91.2 ± 12"}
{"smiles": "CN1CCN(C2=Nc3cc(Cl)ccc3Nc3ccccc32)CC1", "note": "[Clozapine]", "parasite growth": "178 ± 40"}
{"smiles": "OC[C@H]1O[C@@H](n2cnc3c(N[C@H]4CCC[C@@H]4O)ncnc32)[C@H](O)[C@@H]1O", "parasite growth": "140 ± 10"}
{"smiles": "FC(F)(F)c1cccc(-c2noc(-c3cc(-c4ccccc4)c(C(F)(F)F)s3)n2)c1", "parasite growth": "109 ± 44"}
{"smiles": "Nc1nc2c(ccc3ccccc32)s1", "parasite growth": "158 ± 11"}
{"smiles": "CCCOc1ccc(Br)cc1-c1cc(-c2ccc(Cl)cc2)[nH]c1-c1ccncc1", "parasite growth": "37 ± 9"}
{"smiles": "NC(C(=O)O)c1cc(O)cc(O)c1", "note": "(racemic)", "parasite growth": "142 ± 15"}
{"smiles": "O=C1NC(=O)c2cc(Nc3ccc(F)cc3)c(Nc3ccc(F)cc3)cc21", "parasite growth": "171 ± 51"}
{"smiles": "CN(C(=O)CCCOc1ccc2[nH]c(=O)ccc2c1)C1CCCCC1", "note": "[Cilostamide]", "parasite growth": "69.6 ± 26"}
{"smiles": "Cn1cc(C2=C(c3ccc(Cl)cc3Cl)C(=O)NC2=O)c2ccccc21", "parasite growth": "136 ± 4.2"}
{"smiles": "CC(C)NC[C@@H](O)COc1cccc2ccccc12", "note": "[(R)-(+)-Propranolol hydrochloride]", "parasite growth": "87.15 ± 0.86"}
{"smiles": "C/N=C(/NC#N)NCCSCc1csc(NC(=N)N)n1", "note": "[Tiotidine]", "parasite growth": "122 ± 30"}
{"smiles": "CC(=O)NNC(=O)N1Cc2ccccc2Oc2ccc(Cl)cc21", "parasite growth": "136 ± 40"}
{"smiles": "Oc1cc2c(cc1O)C(c1ccccc1)CNCC2", "note": "(stereo not drawn)", "parasite growth": "162 ± 47"}
{"smiles": "CCN(CC)c1ccc(/C=N/NC(=O)c2ccc(O)cc2)cc1", "parasite growth": "115 ± 28"}
{"smiles": "OC(c1ccccc1)C1CCN(CCc2ccccc2)CC1", "note": "(stereo not drawn)", "parasite growth": "70.7 ± 12"}
{"smiles": "CCN1CCC[C@H]1CNC(=O)c1c(O)c(Cl)cc(Cl)c1OC", "note": "[Raclopride]", "parasite growth": "138 ± 25"}
{"smiles": "Cc1cc(C)cc(C(=O)N(C)[C@H](Cc2ccc(-c3ccccc3)cc2)C(=O)N[C@@H](Cc2c[nH]c3ccccc23)C(=O)O)c1", "parasite growth": "146 ± 20"}
{"smiles": "N[C@H](C(=O)O)[C@H](OCc1ccccc1)C(=O)O", "note": "(racemic)", "parasite growth": "80.3 ± 61"}
{"smiles": "COc1ccc(-c2nc(-c3ccc(-c4cccc(Cl)c4)o3)[nH]c2-c2ccc(OC)cc2)cc1", "note": "[Neurodazine]", "parasite growth": "120 ± 28"}
{"smiles": "c1ccc(COCCCc2c[nH]cn2)cc1", "note": "[Proxyfan Oxalate]", "parasite growth": "112 ± 18"}
{"smiles": "CCCOc1ccccc1-c1nc2[nH]nnc2c(=O)[nH]1", "note": "[Zaprinast]", "parasite growth": "98.3 ± 14"}
{"smiles": "COc1nc(C)nc(Cl)c1NC1=NCCN1", "note": "[Moxonidine hydrochloride]", "parasite growth": "108 ± 27"}
{"smiles": "Cn1nnc2c(C(N)=O)ncn2c1=O", "note": "[Temozolomide]", "parasite growth": "89.4 ± 4.9"}
{"smiles": "CCCCCCCC/C=C\\CCCCCCCC(=O)N[C@@H](CO)Cc1ccc(O)cc1", "parasite growth": "171 ± 11"}
{"smiles": "Cn1ccc2cc3c(cc21)CCN3C(=O)Nc1cccnc1", "parasite growth": "121 ± 17"}
{"smiles": "S=C(S)N1CCCC1", "note": "[Pyrrolidinedithiocarbamate ammonium]", "parasite growth": "< 0"}
